# Assay results from PubChem BioAssay.
# The source made the active and inactive calls.
# How the values were obtained:
# [1] = test system: PRMT1 (protein arginine N-methyltransferase 1); test: small molecules binding arginine methyltransferase PRMT1 – biochemical, small-molecule microarray, 635 nm fluorescence, primary screen (AID 1088); details: higher = more signal;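 note: binding of Prmt1 protein to compounds spotted on small-molecule microarray slides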
# [2] = growth effects on S. cerevisiae YJM789 – YJM789 clinical isolate, OD600, 24 h, basal, primary screen (AID 1089); details: higher = more signal, called active from +8 up or from −8 down;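 note: growth of clinical yeast isolate S. cerevisiae YJM 789 seeded 1000 cells per well; test concentration not given here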
# [3] = S. pombe growth modifiers, basal conditions – strain 972, OD600, 24 h, no modulator, primary screen (AID 1090);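 note: basal condition with compound alone and no growth modifier present; test concentration not given here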; details: S. pombe 972 growth, higher = more signal, called active from +8 up or from −8 down
# [4] = budding yeast growth modifiers under rapamycin – strain BY4716, OD600, 96 h, primary screen (AID 1091); note: test concentration not given here; details: S. cerevisiae BY4716 + rapamycin, higher = more signal, called active from +8 up or from −8 down
# [5] = biological target: Torsin-1A-interacting protein 2 (Homo sapiens) (UniProt Q8NFQ8); test: small molecules binding lysate-expressed LULL1 – cell lysate, human LULL1 lysate, 635/667 nm fluorescence, primary screen (AID 1092); details: small-molecule microarray, hLULL1 lysate binding, 635 nm fluorescence; higher = more signal;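 note: probe is lysate of COS7 cells overexpressing human LULL1; score merges per-feature 667 nm fluorescence with signal-to-noise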
# [6] = optical density change of DRC41 E. coli – strain DRC41, OD650, 24 h, E. coli filamentation project, primary screen (AID 1093);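 note: MC1000 strain lacking acrAB efflux and sulA so SOS filamentation is blocked; test concentration not given here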; details: E. coli DRC41 growth, higher = more signal, called active from +8 up or from −8 down
# [7] = probe aLefty2 binding to arrayed compounds – biochemical, biotinylated probe, 635/667 nm fluorescence, primary screen (AID 1094); details: small-molecule microarray, higher = more signal;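 note: score merges spot fluorescence near 667 nm with spot signal-to-noise ratio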
# [8] = test system: Noggin (protein binding on small-molecule microarray); test: small molecules binding Noggin protein – biochemical, 635/667 nm fluorescence, primary screen (AID 1095); details: 635 nm fluorescence, higher = more signal;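 note: score merges 667 nm feature fluorescence with signal to noise over triplicate slides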
# [9] = biological target: Neurogenic locus notch homolog protein 3 (Homo sapiens) (UniProt Q9UM47); test: small molecules binding NOTCH3 protein – biochemical, 635/667 nm fluorescence, primary screen (AID 1096); details: small-molecule microarray, 635 nm fluorescence, higher = more signal
# [10] = probe aEGFR binding to arrayed compounds – biochemical, biotinylated probe, 635/667 nm fluorescence, primary screen (AID 1097); details: small-molecule microarray, higher = more signal;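 note: probe is a biotinylated anti-EGFR antibody binding compounds printed on slides; score combines fluorescence near 667 nm and signal to noise of each spot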
# [11] = test system: Plasmodium falciparum Sir2 (PF13_0152, Sir2A); test: Plasmodium falciparum Sir2A binding compounds – biochemical, small-molecule microarray, 635 nm fluorescence, primary screen (AID 1098); details: fluorescence 635 nm, higher = more signal;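 note: score merges spot fluorescence intensity with its signal-to-noise ratio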
# [12] = probe aDKK1 binding to arrayed compounds – biochemical, biotinylated probe, 635/667 nm fluorescence, primary screen (AID 1099); details: small-molecule microarray, higher = more signal;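 note: score merges 667nm spot fluorescence with signal to noise across triplicate slides; reference of the scale not given here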
# [13] = probe aCHRDL2 binding to arrayed compounds – biochemical, biotinylated probe, 635/667 nm fluorescence, primary screen (AID 1100); details: small-molecule microarray, higher = more signal
# [14] = change in splice reporter luminescence, either direction, cell-based, HEK293, spliceosome inhibition project, primary screen (AID 1101); details: HEK293 splicing luciferase reporter, 24 h, higher = more signal, called active from +8 up or from −8 down;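 note: HEK293 cells carrying a splicing-competent luciferase reporter gene; test concentration not given here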
# [15] = biological target: Fibroblast growth factor 10 (Homo sapiens) (UniProt O15520); test: compounds binding fibroblast growth factor 10 – biochemical, small-molecule microarray, 635 nm fluorescence, primary screen (AID 1102); details: FGF10 binding, fluorescence 635 nm, higher = more signal
# [16] = test system: glycogen synthase kinase-3 (GSK3A per assay name; protocol says GSK3B); test: compounds binding glycogen synthase kinase-3 – biochemical, small-molecule microarray, 635 nm fluorescence, GSK3A, primary screen (AID 1103); details: fluorescence 635 nm, higher = more signal; note: the record names both GSK3A and GSK3B
# [17] = biological target: Epidermal growth factor receptor (Homo sapiens) (UniProt P00533); test: compounds binding epidermal growth factor receptor – biochemical, small-molecule microarray, 635 nm fluorescence, primary screen (AID 1104); details: EGFR binding, higher = more signal;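 note: score merges 667 nm emission intensity with spot signal to noise over triplicate slides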
# [18] = biological target: Follistatin-related protein 3 (Homo sapiens) (UniProt O95633); test: compounds binding follistatin-related protein 3 – biochemical, small-molecule microarray, 635 nm fluorescence, primary screen (AID 1105); details: FSTL3 binding, higher = more signal;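 note: score merges emission near 667 nm and signal to noise per printed spot across three slides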
# [19] = biological target: Dickkopf-related protein 1 (Homo sapiens) (UniProt O94907); test: small molecules binding DKK1 protein – biochemical, small-molecule microarray, 635 nm fluorescence scan, primary screen (AID 1106); details: higher = more signal;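 note: score merges emission near 667 nm with signal to noise over three replicate slides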
# [20] = test system: Inhibin beta A chain (activin A); test: small molecules binding activin A – biochemical, small-molecule microarray, 635 nm fluorescence scan, primary screen (AID 1107); details: INHBA, higher = more signal;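 note: mouse activin A protein probed at 4.33 µg/mL on printed slides; score merges bound-protein fluorescence near 667 nm with spot signal-to-noise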
# Fibroblast growth factor 10 (Homo sapiens), sequence (O15520 whole entry, looked up): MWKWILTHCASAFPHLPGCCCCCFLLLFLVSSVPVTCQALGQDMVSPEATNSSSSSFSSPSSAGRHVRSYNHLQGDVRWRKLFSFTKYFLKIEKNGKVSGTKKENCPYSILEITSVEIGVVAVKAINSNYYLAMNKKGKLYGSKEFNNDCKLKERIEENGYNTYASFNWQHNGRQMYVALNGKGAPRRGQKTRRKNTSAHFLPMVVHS
# Torsin-1A-interacting protein 2 (Homo sapiens), sequence (Q8NFQ8 whole entry, looked up): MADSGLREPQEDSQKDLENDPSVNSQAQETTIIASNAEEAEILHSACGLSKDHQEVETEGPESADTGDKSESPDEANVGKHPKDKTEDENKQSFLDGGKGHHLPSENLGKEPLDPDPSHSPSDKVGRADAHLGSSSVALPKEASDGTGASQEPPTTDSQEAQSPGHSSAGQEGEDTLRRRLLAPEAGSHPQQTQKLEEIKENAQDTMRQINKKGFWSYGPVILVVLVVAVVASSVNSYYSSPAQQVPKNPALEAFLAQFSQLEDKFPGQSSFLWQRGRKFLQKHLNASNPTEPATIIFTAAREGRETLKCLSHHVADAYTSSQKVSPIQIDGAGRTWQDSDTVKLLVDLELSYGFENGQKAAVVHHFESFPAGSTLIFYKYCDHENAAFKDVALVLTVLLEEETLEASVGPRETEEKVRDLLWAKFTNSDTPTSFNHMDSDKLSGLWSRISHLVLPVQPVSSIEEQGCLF
# Neurogenic locus notch homolog protein 3 (Homo sapiens), sequence (Q9UM47 whole entry, looked up): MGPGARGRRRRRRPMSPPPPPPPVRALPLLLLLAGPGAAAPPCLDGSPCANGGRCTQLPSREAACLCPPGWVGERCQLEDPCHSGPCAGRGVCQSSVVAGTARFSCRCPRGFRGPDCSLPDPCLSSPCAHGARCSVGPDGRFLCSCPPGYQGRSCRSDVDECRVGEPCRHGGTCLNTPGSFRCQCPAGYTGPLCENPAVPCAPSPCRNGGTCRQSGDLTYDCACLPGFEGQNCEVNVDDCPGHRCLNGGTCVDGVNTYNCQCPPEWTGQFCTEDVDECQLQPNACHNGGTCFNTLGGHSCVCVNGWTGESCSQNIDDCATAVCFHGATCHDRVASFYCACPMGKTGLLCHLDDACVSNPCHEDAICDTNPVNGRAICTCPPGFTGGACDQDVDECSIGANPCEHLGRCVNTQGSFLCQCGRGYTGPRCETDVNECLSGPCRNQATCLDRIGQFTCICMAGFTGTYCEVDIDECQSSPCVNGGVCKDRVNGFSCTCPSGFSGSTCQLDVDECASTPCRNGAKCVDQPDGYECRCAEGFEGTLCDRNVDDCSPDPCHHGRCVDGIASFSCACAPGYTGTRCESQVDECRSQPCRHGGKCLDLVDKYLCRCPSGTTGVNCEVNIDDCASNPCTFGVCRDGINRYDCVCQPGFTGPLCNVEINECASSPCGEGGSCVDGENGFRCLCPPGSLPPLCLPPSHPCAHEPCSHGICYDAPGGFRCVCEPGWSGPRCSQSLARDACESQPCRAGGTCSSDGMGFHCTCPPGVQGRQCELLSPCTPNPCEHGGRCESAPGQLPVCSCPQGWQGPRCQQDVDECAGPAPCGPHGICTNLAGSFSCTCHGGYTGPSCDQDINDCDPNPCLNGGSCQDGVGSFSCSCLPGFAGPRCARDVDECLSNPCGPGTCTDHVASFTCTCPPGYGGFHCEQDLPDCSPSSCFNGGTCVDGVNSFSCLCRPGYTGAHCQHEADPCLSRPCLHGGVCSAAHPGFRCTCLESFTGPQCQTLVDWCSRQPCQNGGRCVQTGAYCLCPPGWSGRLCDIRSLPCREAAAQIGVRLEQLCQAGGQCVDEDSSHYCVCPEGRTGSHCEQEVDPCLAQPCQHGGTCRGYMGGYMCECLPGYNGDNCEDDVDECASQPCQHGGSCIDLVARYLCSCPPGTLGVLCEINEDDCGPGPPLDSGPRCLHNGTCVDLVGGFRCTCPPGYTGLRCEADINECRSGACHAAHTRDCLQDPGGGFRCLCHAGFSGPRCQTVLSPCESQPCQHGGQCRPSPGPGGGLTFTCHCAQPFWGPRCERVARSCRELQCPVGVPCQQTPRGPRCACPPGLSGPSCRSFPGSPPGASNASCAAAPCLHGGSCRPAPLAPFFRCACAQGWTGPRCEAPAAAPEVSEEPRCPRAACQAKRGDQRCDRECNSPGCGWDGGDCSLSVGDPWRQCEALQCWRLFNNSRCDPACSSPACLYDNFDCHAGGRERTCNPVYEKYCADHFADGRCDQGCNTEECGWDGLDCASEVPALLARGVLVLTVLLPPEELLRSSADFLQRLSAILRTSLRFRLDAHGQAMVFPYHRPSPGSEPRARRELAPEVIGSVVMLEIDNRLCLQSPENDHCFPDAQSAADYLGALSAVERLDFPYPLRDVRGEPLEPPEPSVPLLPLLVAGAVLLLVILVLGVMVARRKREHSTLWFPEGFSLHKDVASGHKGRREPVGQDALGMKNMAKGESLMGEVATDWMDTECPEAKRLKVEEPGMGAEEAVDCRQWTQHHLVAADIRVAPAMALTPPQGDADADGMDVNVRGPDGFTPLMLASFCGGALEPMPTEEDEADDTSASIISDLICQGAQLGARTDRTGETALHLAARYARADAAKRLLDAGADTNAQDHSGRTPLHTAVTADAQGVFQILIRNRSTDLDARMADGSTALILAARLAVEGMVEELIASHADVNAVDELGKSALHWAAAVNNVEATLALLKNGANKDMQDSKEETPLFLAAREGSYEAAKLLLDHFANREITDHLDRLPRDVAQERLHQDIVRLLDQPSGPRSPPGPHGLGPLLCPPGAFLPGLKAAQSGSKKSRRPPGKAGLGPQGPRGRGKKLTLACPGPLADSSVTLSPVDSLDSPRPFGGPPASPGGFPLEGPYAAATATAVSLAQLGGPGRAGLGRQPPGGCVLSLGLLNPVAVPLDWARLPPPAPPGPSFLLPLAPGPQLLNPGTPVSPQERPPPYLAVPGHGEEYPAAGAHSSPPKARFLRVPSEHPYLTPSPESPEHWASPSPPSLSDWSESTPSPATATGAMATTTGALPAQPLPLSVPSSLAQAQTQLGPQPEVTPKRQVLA
# Epidermal growth factor receptor (Homo sapiens), sequence (P00533 whole entry, looked up): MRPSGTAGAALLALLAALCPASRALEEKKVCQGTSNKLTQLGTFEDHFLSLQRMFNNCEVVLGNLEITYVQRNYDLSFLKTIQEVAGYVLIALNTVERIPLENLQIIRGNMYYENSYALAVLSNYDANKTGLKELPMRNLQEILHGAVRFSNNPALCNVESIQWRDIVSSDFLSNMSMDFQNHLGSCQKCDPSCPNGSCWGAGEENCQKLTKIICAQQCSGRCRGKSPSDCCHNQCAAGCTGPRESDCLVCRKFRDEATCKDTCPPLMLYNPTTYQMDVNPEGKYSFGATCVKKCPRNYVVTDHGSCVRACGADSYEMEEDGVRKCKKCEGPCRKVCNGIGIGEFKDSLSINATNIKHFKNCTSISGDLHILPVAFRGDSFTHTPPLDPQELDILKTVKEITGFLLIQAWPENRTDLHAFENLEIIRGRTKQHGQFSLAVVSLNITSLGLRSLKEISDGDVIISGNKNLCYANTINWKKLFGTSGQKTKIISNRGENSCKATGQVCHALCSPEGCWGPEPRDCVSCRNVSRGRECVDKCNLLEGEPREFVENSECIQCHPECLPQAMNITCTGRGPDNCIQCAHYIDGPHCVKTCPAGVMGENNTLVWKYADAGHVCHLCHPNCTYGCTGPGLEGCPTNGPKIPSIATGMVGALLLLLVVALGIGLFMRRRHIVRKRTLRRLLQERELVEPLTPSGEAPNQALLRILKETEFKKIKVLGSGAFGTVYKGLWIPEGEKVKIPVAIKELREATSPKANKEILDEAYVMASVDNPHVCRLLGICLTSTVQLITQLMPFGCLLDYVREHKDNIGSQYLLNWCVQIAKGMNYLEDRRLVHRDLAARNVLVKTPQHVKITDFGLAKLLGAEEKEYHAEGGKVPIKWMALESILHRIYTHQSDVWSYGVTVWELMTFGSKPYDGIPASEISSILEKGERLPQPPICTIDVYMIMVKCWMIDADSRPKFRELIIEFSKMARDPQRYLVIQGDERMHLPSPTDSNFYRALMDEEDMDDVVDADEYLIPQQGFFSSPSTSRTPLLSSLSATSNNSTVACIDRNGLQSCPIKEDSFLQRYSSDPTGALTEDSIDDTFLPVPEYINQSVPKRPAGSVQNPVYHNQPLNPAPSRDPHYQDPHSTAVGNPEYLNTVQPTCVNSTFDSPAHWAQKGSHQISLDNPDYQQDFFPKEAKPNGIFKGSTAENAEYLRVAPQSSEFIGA
# Follistatin-related protein 3 (Homo sapiens), sequence (O95633 whole entry, looked up): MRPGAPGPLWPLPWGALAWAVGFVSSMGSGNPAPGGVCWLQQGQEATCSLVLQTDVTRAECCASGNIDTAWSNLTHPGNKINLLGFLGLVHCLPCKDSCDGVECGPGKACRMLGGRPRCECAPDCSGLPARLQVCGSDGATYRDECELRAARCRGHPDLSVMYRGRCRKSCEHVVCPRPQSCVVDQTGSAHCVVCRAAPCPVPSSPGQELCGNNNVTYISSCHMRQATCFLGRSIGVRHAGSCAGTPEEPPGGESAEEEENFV
# Dickkopf-related protein 1 (Homo sapiens), sequence (O94907 whole entry, looked up): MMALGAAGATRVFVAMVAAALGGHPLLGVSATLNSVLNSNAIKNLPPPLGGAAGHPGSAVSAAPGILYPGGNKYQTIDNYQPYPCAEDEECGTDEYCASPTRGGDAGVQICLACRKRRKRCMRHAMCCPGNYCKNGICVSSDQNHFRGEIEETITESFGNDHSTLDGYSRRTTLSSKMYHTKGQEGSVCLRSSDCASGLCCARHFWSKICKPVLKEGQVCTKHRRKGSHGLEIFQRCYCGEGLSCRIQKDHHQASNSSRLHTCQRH
Compound,composite z-score [1],z-score [2],z-score [3],z-score [4],composite z-score [5],z-score [6],composite z-score [7],composite z-score [8],composite z-score [9],composite z-score [10],composite z-score [11],composite z-score [12],composite z-score [13],z-score [14],composite z-score [15],composite z-score [16],composite z-score [17],composite z-score [18],composite z-score [19],composite z-score [20]
C=C(CCCC)/C(=C/C[C@H](OC(C)=O)c1ccccc1OCCO)c1cnc2ccccc2c1,1.32,0.617 (inactive),-0.654 (inactive),0.826 (inactive),1.15,0.02 (inactive),-0.235,0.788,1.1,-0.142,0.593,-0.278,-0.114,1.81 (inactive),0.931,-0.0183,0.0674,0.747,0.277,1.52
O=C(CS)NCCCCCNC(=O)[C@@H]1C[C@@H]2C(=O)NCC(=O)N2[C@@H]1c1ccc(O)cc1,1.08,0.118 (inactive),-0.771 (inactive),0.494 (inactive),1.47,2.13 (inactive),-0.124,0.362,0.179,-0.15,0.793,-0.179,0.347,0.0774 (inactive),0.528,0.692,0.17,0.157,-0.109,0.606
CC(C)=CCCC(C)=CC(O)C1C=CC2C(=O)N(c3ccccc3)C(=O)C2N1Nc1ccc(C(C)C)cc1 (stereo not given),0.629,0.437 (inactive),0.834 (inactive),1.07 (inactive),3,-0.589 (inactive),0.0937,0.0026,1.05,-0.0234,0.855,-0.0008,0.816,0.433 (inactive),0.691,0.615,-0.0514,0.966,-0.609,0.583
C=C(C(=O)CC[C@H](OC(C)=O)c1ccccc1OCCO)C(C)C,0.316,-25 (active),-20.2 (active),-4.35 (inactive),-0.808,0.43 (inactive),-0.232,0.657,0.0937,-0.188,0.78,-0.287,0.006,-1.94 (inactive),1.28,-1.29,-0.803,-0.226,-0.284,-0.139
O=C(NCCN1CCOCC1)[C@@H]1c2ccccc2C(=O)N(Cc2cc(C(F)(F)F)cc(C(F)(F)F)c2)[C@H]1c1ccc(CO)cc1,1.56,0.764 (inactive),-0.091 (inactive),0.0371 (inactive),2.37,0.339 (inactive),-0.0856,-0.901,-0.578,-0.0744,1.51,0.254,0.851,0.91 (inactive),-1.17,-0.332,-1.35,-1.55,-1.23,-1.54
O=C1NC(=O)C2C1C=CC(C(O)c1ccc(I)cc1)N2Nc1ccccn1 (stereo not given),0.321,-0.353 (inactive),0.426 (inactive),0.17 (inactive),2.56,-0.956 (inactive),-0.0328,0.143,0.15,-0.0947,1.33,0.0824,0.464,1.04 (inactive),-0.0548,-0.269,0.268,-0.0861,0.153,1.14
CC(C)OC(=O)C=C1C[C@@H](c2cccc(Cl)c2)O[C@@H](c2cccc(Cl)c2)O1,-0.341,-0.338 (inactive),-5.58 (inactive),-0.764 (inactive),1.99,-0.391 (inactive),-0.0009,-0.225,-0.735,-0.13,1.31,0.471,1.11,1.35 (inactive),0.31,0.651,-1.18,-0.901,-1.42,1.24
C=CC1c2cc(O)c(OC)cc2CCN1Cc1cccc(OC(F)(F)F)c1 (stereo not given),1.22,-26 (active),-20.2 (active),-3.13 (inactive),3.88,0.148 (inactive),-0.129,-0.0799,-0.344,-0.125,-0.128,-0.0819,0.516,-0.918 (inactive),-0.438,-0.765,-0.417,0.0396,-0.0102,1.64
[N-]=[N+]=Nc1ccccc1[C@H]1OC(c2ccc(OCCCO)cc2)=N[C@@]1(CCS(=O)(=O)c1ccccc1)C(=O)NCc1ccccc1,1.57,-0.832 (inactive),0.342 (inactive),2.23 (inactive),3.63,-0.443 (inactive),0.154,0.669,1.1,0.174,0.91,0.812,0.988,-0.431 (inactive),1.18,1.32,0.258,1.14,0.584,1.05
C=C[C@H](C)[C@@H](OC(=O)Nc1ccc(SC)cc1)c1ccc(O)c2ccccc12,1.28,-24.3 (active),-20.7 (active),-1.88 (inactive),1.89,1.22 (inactive),-0.0159,0.936,1.11,0.137,1.3,-0.118,0.216,-0.8 (inactive),1.33,1.28,1.07,1.44,1.34,0.482
